Reference: PubChem BioAssay (NCATS)
Inconclusive results are not listed. Activity calls are given as the source filed them. Unless noted, the call rests on the fitted dose curve; in most records, active means well fitted curve in the direction sought with a large enough effect; inconclusive means small, poorly fitted or top-dose-only effect, or another doubt; inactive means no such curve, though single readings can be large; an effect the other way counts as inactive or inconclusive.

Assays:
[1] = molecular target: Lysosomal acid glucosylceramidase (Homo sapiens) (UniProt P04062); test: Glucocerebrosidase-p2 (AID 348; in the data active means potency below about 10 µM; further: potency means the concentration at half of the fitted maximal effect); conditions: purified GBA, blue fluorogenic substrate, 40 min
How it was run: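 Compounds titrated from 0.6 nM upwards against 0.2 nM enzyme in pH 5.9 citric acid/KH2PO4, taurocholate, tween-20; blue fluorogenic substrate 80 uM, 40 min room temperature, stopped and read Ex 365/Em 440 for AC50.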

[2] = AP1 Signaling Pathway (AID 357; active means well fitted curve in either direction with a large enough effect, not every such curve was filed as active;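 further: ME-180 reporter cells stimulated with EGF at its EC50 level; on the % scale 0 is the no-effect control and ±100 the full control effect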); conditions: ME-180 AP-1-bla reporter, EGF-induced, beta-lactamase ratio, 5 h; at 7.69 µM (top of the series) unless noted
How it was run: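 Beta-lactamase reporter under AP-1 response element, ME-180 background. Stimulus: EC50 EGF. Compound exposure 5 h, 37 °C. Detection: CCF4, 2.5 h RT, 460/530 nm. Values: AC50 from titration.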

[3] = molecular target: Cytochrome P450 1A2 (Homo sapiens) (UniProt P05177); test: p450-cyp1a2 (AID 410; calls by dose curve; further: potency means the concentration at half of the fitted maximal effect); conditions: recombinant CYP1A2, luciferin-ME demethylation, luminescence; series mostly up to 57 µM
How it was run: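 20nM CYP1A2 with 100uM Luciferin-ME (at Km) in 100mM KPO4; compound preincubated 10 min, NADPH regeneration added, 60 min at room temperature. Luciferin quantified by luminescence after detection reagent; normalized to 57 uM furafylline.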

[4] = NFAT Signaling Pathway (AID 444; active means well fitted curve in either direction with a large enough effect, not every such curve was filed as active;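 further: carbachol stimulus at about its EC50 of 1 µM final; on the % scale 0 is the no-effect control and ±100 the full control effect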); conditions: Jurkat NFAT-bla M1, carbachol, beta-lactamase ratio, 5 h; at 7.69 µM (top of the series) unless noted
How it was run: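 Jurkat cells carrying an NFAT-driven β-lactamase reporter and co-transfected muscarinic M1 receptor were treated with compound plus carbachol (1 uM final, an EC50 level) for 5 h at 37 °C. CCF4 loading followed for 1 h at RT; 460/530 nm ratio gave %activity.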

[5] = Stat Signaling Pathway (AID 446; active means well fitted curve in either direction with a large enough effect, not every such curve was filed as active;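 further: ME-180 cervical cancer cells given 40 pM IL-6 alongside compound; SIE-controlled beta-lactamase reporter measured as 460/530 nm FRET emission ratio; on the % scale 0 is the no-effect control and ±100 the full control effect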); conditions: ME-180 SIE beta-lactamase reporter, IL-6 stimulated, 5 h; at 7.69 µM (top of the series) unless noted
How it was run: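 Screening format detects activators and inhibitors alike: ME-180 SIE-bla cells stimulated at 40 pM IL-6 for 5 hrs with compound, then dual-emission beta-lactamase read at 405 nm excitation.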

[6] = molecular target: Glucocorticoid receptor (Homo sapiens) (UniProt P04150); test: GR-GFP Redistribution (AID 450;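 active means compounds whose dose series gives a full or clear partial fitted curve of increased nuclear translocation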; further: potency means the concentration at half of the fitted maximal effect); conditions: U2OS GR-GFP nuclear translocation, laser cytometry, 2 h
[7] = molecular target: Glucocorticoid receptor (Homo sapiens) (UniProt P04150); test: GR-EFC Redistribution (AID 451; calls by dose curve; further: potency means the concentration at half of the fitted maximal effect); conditions: CHO-K1 GR-EFC translocation, beta-gal luminescence, 2 h
How it was run: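 CHO-K1 cells stably expressing nuclear-localized β-gal enzyme acceptor and GR fused C-terminally to the enzyme donor fragment; ligand-driven nuclear translocation restores β-gal by complementation. Compounds titrated up to 46 uM final, 2 h at 37 °C; luminescence read.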

[8] = molecular target: Mitogen-activated protein kinase 10 (Mus musculus) (UniProt Q61831); test: JNK3 AlphaScreen Assay (AID 530; active means well fitted curve in either direction with a large enough effect, not every such curve was filed as active;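 further: kinase came from lysate of stimulated human HepG2 cells; signal reports phosphorylation of biotinylated GST-cJun 1-79 at Ser73 with 10 µM ATP; on the % scale 0 is the no-effect control and ±100 the full control effect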); conditions: JNK3 lysate, c-Jun phosphorylation; series mostly up to 57.1 µM
How it was run: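 Inhibitors reduce antibody binding to phosphorylated biotin-cJun, lowering AlphaScreen luminescence. Lysates from HepG2 cells pre-activated by IL-1beta plus TNF-alpha supplied JNK3; compounds were titrated.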

[9] = molecular target: Cytochrome P450 3A4 (Homo sapiens) (UniProt P08684); test: qHTS Assay for Activators of Cytochrome P450 3A4 (AID 885); conditions: recombinant CYP3A4, Luciferin-PPXE luminescence, 60 min; series mostly up to 57.1 µM; further: nearly all actives have a fitted effect of over 65% in size
How it was run: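 Steps: enzyme/substrate mix dispensed; compound added, 10 min RT; NADPH regeneration solution added, 60 min RT; luciferin detection buffer stops reaction; 20 min later luminescence measured.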

[10] = qHTS Assay for Lipid Storage Modulators (AID 1519; calls by dose curve); conditions: Drosophila S3 cells, BODIPY lipid droplet/cell ratio, laser cytometry, cells loaded with oleic acid; for activity change, negative = inhibition: at 57.5 µM (top of the series)
How it was run: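 Cells seeded at 5,000 per well were treated with compounds over a concentration series and loaded with oleic acid (400 uM, as added). Lipid droplet fluorescence (488 nm excitation, 500-530 nm channel) was read by laser-scanning cytometry and normalized to 20 uM Triacsin C.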

[11] = molecular target: Dual specificity protein kinase CLK4 (Homo sapiens) (UniProt Q9HAZ1); test: qHTS Assay for Inhibitors of CDC-like Kinase 4 (Kinase-Glo Assay) (AID 1770); conditions: recombinant Clk4, Kinase-Glo ATP depletion luminescence; series mostly up to 66.7 µM; further: nearly all actives have a fitted effect of over 65% in size; further: potency means the concentration at half of the fitted maximal effect
How it was run: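 Clk4 25 nM, RS peptide 100 uM, ATP 1 uM, pH 7.5 Tris, 10 mM MgCl2, 2.5 mM DTT; 4.5 h RT; ATP depletion read by Kinase-Glo luminescence.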

[12] = molecular target: Dual specificity protein kinase CLK4 (Homo sapiens) (UniProt Q9HAZ1); test: qHTS Assay for Inhibitors of CDC-like Kinase 4 (ADP-Glo Assay) (AID 1771); conditions: recombinant CLK4, ADP-Glo luminescence; series mostly up to 80 µM; further: nearly all actives have a fitted effect of over 70% in size; further: potency means the concentration at half of the fitted maximal effect
How it was run: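 25 nM Clk4 with 100 uM RS repeat peptide and 1 uM ATP (final) in buffer with 2 mM MgCl2, 0.5 mM EGTA, 2.5 mM DTT, 0.01% Triton X-100; 1 h at room temperature; ADP-Glo luminescence for ADP formed.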

[13] = molecular target: Dual specificity protein kinase CLK4 (Homo sapiens) (UniProt Q9HAZ1); test: qHTS Assay for Inhibitors of CDC-like Kinase 4 (ADP-FP Assay) (AID 1795); conditions: Transcreener ADP fluorescence polarization; series mostly up to 50 µM; further: nearly all actives have a fitted effect of over 60% in size; further: potency means the concentration at half of the fitted maximal effect
How it was run: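 Kinase activity was followed as ADP output, converted from fluorescence polarization with a calibration curve. Reactions ran one hour at low ATP (1 uM) with RS peptide substrate.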

[14] = molecular target: Ubiquitin carboxyl-terminal hydrolase 1 (Homo sapiens) (UniProt O94782); test: Inhibitors of USP1/UAF1: Pilot qHTS (AID 504865); conditions: purified USP1/UAF1, Ub-rhodamine cleavage fluorescence; series mostly up to 54.9 µM;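 further: rhodamine fluorescence freed from ubiquitin-rhodamine substrate followed over time; top concentration of the series differs between compounds; on the % scale 0 is the no-effect control and ±100 the full control effect; nearly all actives have a fitted effect of over 35% in size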
How it was run: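 Enzyme-free wells gave the negative control, while test wells held 1nM USP1/UAF1 preincubated with compound for 15 min at room temperature. Ub-Rho at 150nM final started the reaction, and fluorescence at 480/540 nm was recorded kinetically.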

[15] = molecular target: 3',5'-cyclic-AMP phosphodiesterase 4B (Homo sapiens) (UniProt Q07343); test: qHTS Assay for Inhibitors of PDE-IV (AID 607; active means well fitted activation curve with a large enough effect in the main read-out, with a control signal flat, not every such curve was filed as active; further: % of control where 0% means no effect); conditions: HEK293 ACTOne CNG channel cells, membrane potential fluorescence; series mostly up to 22.9 µM
How it was run: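 The readout is membrane depolarisation from a cAMP-sensing CNG channel, detected with a potential dye at ex 535/em 590. Cells were HEK293-derived (endogenous PDE-IV) at 1000 cells/well, titrated up to 22.9 uM final.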

[16] = qHTS Assay for Identification of Small Molecule Agonists for Hypoxia Response Element Signaling Pathway (AID 914; active means well fitted activation curve with a large enough effect in the signal ratio, with a control signal flat, not every such curve was filed as active; the % refers to the signal ratio; further: potency means the concentration at half of the fitted maximal effect; on activation: % of control where 0% means no effect); conditions: ME-180 (cervical carcinoma) HRE-bla reporter, beta-lactamase ratio, CoCl2, 17 h; activation: stronger effect = higher value
How it was run: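 Reporter activity (beta-lactamase, CCF4 460nm/530nm ratio) in HRE-bla ME-180 cells is recorded after 17 h compound exposure with EC50 CoCl2 at 37 degrees Celsius. AC50 values come from titration data.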

[17] = measured here: cell count channel max response
[18] = measured here: lipid channel max response

Sequence of Dual specificity protein kinase CLK4 (Homo sapiens) (Q9HAZ1 whole entry, looked up): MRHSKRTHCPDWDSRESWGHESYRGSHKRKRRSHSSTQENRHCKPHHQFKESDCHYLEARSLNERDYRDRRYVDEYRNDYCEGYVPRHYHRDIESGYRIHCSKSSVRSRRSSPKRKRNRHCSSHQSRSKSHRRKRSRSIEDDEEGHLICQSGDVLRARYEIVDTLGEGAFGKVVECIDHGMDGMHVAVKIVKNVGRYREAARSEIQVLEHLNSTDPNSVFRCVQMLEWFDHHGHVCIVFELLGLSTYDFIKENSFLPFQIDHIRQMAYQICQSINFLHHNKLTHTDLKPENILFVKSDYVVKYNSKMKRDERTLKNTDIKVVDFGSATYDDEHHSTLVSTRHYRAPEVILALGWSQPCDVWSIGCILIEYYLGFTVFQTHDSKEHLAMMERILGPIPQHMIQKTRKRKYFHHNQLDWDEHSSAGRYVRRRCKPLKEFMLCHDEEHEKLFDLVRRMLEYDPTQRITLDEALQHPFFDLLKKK
Sequence of Lysosomal acid glucosylceramidase (Homo sapiens) (P04062 whole entry, looked up): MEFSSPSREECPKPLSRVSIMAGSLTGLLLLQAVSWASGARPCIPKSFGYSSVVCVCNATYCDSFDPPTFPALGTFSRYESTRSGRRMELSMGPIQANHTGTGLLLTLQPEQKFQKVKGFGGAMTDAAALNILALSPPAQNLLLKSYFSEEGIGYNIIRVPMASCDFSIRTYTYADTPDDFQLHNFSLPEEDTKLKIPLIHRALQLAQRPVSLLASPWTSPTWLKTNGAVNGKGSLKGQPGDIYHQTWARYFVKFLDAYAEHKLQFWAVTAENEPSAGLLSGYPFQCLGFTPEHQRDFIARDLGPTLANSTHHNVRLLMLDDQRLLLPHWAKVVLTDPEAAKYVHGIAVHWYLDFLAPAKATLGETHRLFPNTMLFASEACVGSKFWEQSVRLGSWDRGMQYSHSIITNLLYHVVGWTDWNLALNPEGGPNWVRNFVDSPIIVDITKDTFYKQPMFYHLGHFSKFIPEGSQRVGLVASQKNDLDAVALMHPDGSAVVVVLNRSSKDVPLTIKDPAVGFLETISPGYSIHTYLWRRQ
Sequence of Cytochrome P450 1A2 (Homo sapiens) (P05177 whole entry, looked up): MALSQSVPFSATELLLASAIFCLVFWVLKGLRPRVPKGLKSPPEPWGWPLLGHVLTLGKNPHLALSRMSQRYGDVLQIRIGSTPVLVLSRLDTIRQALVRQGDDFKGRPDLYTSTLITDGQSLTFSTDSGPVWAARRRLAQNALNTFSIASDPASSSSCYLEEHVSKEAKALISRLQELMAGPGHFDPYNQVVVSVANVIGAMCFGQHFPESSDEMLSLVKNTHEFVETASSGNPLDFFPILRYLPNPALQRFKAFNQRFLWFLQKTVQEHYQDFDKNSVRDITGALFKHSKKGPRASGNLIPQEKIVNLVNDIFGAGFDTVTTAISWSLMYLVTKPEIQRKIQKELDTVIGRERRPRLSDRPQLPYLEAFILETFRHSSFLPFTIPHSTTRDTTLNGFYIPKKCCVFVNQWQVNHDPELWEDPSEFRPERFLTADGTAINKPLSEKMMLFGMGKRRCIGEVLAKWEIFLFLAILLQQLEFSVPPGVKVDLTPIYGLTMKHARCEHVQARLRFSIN
Sequence of Ubiquitin carboxyl-terminal hydrolase 1 (Homo sapiens) (O94782 whole entry, looked up): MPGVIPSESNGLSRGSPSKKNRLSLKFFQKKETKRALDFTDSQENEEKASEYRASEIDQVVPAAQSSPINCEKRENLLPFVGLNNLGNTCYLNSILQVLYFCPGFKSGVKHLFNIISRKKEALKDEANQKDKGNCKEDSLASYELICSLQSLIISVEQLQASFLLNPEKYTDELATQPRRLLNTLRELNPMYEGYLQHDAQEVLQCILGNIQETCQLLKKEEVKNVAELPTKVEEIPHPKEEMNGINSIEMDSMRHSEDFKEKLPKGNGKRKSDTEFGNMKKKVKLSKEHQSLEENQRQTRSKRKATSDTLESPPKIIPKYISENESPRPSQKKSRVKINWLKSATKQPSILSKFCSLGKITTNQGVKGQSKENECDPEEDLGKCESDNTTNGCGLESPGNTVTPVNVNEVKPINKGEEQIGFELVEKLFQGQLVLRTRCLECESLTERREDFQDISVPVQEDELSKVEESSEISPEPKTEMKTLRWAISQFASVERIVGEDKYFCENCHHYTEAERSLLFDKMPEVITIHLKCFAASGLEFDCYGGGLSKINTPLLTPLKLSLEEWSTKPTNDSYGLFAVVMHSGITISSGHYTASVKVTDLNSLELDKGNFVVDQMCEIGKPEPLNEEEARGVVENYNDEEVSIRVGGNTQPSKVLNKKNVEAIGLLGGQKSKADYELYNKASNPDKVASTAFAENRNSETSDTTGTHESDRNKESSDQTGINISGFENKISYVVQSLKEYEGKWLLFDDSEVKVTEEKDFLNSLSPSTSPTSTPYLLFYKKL
Sequence of Glucocorticoid receptor (Homo sapiens) (P04150 whole entry, looked up, the tested form may be a part): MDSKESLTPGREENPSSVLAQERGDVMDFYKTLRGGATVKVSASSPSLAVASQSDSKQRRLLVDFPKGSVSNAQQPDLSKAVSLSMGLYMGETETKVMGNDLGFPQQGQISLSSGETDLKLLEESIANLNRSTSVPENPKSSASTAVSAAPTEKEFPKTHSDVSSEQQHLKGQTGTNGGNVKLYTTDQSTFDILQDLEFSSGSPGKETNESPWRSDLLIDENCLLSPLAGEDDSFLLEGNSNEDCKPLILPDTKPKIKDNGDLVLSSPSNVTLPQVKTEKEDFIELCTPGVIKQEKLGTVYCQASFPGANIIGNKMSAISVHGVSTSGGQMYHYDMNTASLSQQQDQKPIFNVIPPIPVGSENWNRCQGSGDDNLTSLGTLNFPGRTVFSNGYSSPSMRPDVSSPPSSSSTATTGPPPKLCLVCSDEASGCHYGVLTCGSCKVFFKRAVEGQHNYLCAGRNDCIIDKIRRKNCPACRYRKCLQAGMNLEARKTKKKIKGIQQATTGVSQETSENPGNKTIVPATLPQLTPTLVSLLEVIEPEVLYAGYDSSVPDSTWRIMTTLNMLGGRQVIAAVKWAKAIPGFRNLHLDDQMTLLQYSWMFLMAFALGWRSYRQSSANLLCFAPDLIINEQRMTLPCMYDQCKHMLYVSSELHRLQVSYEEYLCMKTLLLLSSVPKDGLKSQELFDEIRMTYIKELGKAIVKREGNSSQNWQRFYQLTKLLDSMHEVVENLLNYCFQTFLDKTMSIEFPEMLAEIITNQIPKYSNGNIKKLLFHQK
Sequence of Cytochrome P450 3A4 (Homo sapiens) (P08684 whole entry, looked up): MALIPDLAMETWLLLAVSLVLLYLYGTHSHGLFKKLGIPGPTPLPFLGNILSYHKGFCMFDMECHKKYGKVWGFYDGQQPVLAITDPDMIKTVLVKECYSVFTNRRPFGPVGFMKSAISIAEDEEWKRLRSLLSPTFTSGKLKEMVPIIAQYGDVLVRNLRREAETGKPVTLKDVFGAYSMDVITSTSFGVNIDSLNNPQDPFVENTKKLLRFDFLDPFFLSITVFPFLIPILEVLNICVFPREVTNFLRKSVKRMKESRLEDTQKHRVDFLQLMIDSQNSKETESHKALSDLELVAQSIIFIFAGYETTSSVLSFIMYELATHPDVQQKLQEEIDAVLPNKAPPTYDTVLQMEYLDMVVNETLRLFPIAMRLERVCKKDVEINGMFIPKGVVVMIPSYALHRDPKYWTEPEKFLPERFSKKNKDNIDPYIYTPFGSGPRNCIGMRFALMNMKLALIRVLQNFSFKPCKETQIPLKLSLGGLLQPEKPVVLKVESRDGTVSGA
Sequence of 3',5'-cyclic-AMP phosphodiesterase 4B (Homo sapiens) (Q07343 whole entry, looked up): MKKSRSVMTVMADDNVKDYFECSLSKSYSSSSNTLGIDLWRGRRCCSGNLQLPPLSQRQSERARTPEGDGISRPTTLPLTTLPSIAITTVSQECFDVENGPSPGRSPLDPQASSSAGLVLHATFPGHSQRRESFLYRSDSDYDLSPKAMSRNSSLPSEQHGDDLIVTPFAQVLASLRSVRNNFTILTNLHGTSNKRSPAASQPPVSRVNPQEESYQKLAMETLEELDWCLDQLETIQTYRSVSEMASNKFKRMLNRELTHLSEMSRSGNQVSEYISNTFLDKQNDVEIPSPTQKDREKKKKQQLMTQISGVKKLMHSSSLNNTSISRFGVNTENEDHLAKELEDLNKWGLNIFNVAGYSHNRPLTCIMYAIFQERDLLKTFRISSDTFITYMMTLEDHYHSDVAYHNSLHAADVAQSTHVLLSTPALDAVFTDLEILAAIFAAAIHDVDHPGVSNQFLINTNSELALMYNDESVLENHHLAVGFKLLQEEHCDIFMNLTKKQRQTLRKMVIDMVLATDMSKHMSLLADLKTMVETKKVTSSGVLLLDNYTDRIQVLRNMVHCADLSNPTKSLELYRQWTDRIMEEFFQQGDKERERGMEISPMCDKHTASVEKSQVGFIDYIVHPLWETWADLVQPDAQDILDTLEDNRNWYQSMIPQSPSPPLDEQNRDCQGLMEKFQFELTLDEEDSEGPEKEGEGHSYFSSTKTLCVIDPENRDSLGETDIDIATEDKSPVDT

| Compound | Potency [1] | activity change, negative = inhibition [2] | Potency [3] | activity change, negative = inhibition [4] | activity, negative = inhibition [5] | Potency [6] | Potency [7] | Potency [8] | Potency [9] | activity change, negative = inhibition [10] | max response [10, 17] [%] | max response [10, 18] [%] | Potency [11] | Potency [12] | Potency [13] | Potency [14] | Potency [15] | Potency [16] | activation [16] |
| --- | --- | --- | --- | --- | --- | --- | --- | --- | --- | --- | --- | --- | --- | --- | --- | --- | --- | --- | --- |
| CN(C)Cc1ccccc1-c1nccc(Nc2ccc(F)cc2)n1 | 10.8 µM (inactive) | 7.82% (inactive) | 3.16 µM (active) | -13.9% (inactive) | -5.3% (inactive) | > 46 µM (inactive) | > 46 µM (inactive) | inactive | inactive | 5.52% (inactive) | 21.6 | 26.6 | inactive | inactive | inactive | inactive |  |  |  |
| COc1ccccc1-c1nccc(Nc2ccc(F)cc2)n1 | > 11.4 µM (inactive) | 6.43% (inactive) |  | 10.2% (inactive) | -4% (inactive) | > 46 µM (inactive) | > 46 µM (inactive) | inactive |  | 4.58% (inactive) | 9.46 | 12.9 | inactive | inactive | inactive |  |  |  |  |
| O=c1c(-c2ccc(F)cc2)nc2cnc(N3CCNCC3)nc2n1Cc1cccs1 | > 11.4 µM (inactive) |  | 10 µM (active) | 200% [activator] (active) |  | > 9.22 µM (inactive) | > 46 µM (inactive) |  | inactive | 1.91% (inactive) | 8.56 | 9.26 | inactive | inactive | inactive | inactive | inactive | 2.51 µM (active) |  |
| COc1ccccc1-c1ccc2ncnc(NC3CC3)c2c1 | > 11.4 µM (inactive) | -1.03% (inactive) |  | -1.81% (inactive) | -18.1% (inactive) | > 46 µM (inactive) | > 46 µM (inactive) | inactive |  | -9.29% (inactive) | -20.8 | -29.7 | 11.2 µM (active) | 14.1 µM (active) | 12.6 µM (active) | inactive |  |  | 27.8% (inactive) |
| COc1ccc(-c2nc3cnc(OC)nc3n(C[C@H]3CCCO3)c2=O)cc1 | > 11.4 µM (inactive) | -17.7% (inactive) |  | 11.8% (inactive) | -12.4% (inactive) | > 9.22 µM (inactive) | > 46 µM (inactive) | inactive |  | 0.324% (inactive) | 2.19 | 1.25 | inactive | inactive | inactive | inactive |  |  |  |
| COc1cccc(-c2ccc3ncnc(NCCNC(C)=O)c3c2)c1 | > 11.4 µM (inactive) | -19.2% (inactive) | 3.16 µM (active) | 21% (inactive) | 11% (inactive) | > 46 µM (inactive) | > 46 µM (inactive) | inactive | inactive | -2.84% (inactive) | -13.2 | -16.4 | 0.355 µM (active) | 0.447 µM (active) |  | inactive |  |  | 5.52% (inactive) |
